Screening data deposited in PubChem by National Center for Advancing Translational Sciences (NCATS).
MmCpn inh – Inhibitors of TCP-1 ring complex (TRiC) of Methanococcus maripaludis (MmCpn): qHTS; Chaperonin Mm-Cpn (Methanococcus maripaludis); Potency, µM (doses to about 76.9 µM), for the others: top-dose activity, negative = inhibition, usual class: inhibitors; purified Mm-Cpn ATPase, ADP Transcreener TR-FRET; AID 504842, 2011; 0.031% of 330,000 active; active = well fitted inhibition curve with a large enough effect; inconclusive = small, poorly fitted or top-dose-only effect; note: potency is the fitted concentration of half-maximal effect; % is set by controls: 0 for no effect and ±100 for the full control effect; nearly all actives have a fitted effect of over 80% in size
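Reaction buffer contained 30 mM Tris pH 7.4, 100 mM KCl, 5 mM MgCl2 and 1 mM DTT. Mm-CPN (25 nM final) hydrolysed 10 uM ATP over 30 min at 37°C; ADP was read by HTRF.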
Rango complex inh – qHTS Assay for Inhibitors of Rango (Ran-regulated importin-beta cargo) - Importin beta complex formation. Rango CFP/YFP FRET sensor + importin beta, 45 min. Potency, µM (titrated, usually from 92.2 µM), for the others: at the highest dose inhibition of complex formation. 0.031% of 340,000 active;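 note: potency is the fitted concentration of half-maximal effect; 0% = DMSO wells and 100% = buffer wells lacking importin beta; nearly all actives have a fitted effect of over 15% in size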
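FRET biosensor (snurportin 1 IBB flanked by EYFP and cerulean), 50 nM, with compound 5 min, then 0.125 microM importin beta in PBS, 1 mM DTT, 0.02% Tween-20, 0.1% BSA. CFP/YFP ratio read after 45 min at room temperature; pre-read flags interference.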
D3 antag – qHTS of D3 Dopamine Receptor Antagonist: qHTS; D(3) dopamine receptor (Homo sapiens), P35462; AID 652054, 2013; 2.5% of 360,000 active; max response, negative = inhibition, %; D3R cells, DiscoveRx beta-arrestin luminescence, antagonist mode; stronger effect = lower value; in the data active = max response below about -50%; inconclusive = no clear call, values can overlap the other calls; note: % is set by controls: 0 for no effect and ±100 for the full control effect
Target sequence (P35462 whole entry, looked up): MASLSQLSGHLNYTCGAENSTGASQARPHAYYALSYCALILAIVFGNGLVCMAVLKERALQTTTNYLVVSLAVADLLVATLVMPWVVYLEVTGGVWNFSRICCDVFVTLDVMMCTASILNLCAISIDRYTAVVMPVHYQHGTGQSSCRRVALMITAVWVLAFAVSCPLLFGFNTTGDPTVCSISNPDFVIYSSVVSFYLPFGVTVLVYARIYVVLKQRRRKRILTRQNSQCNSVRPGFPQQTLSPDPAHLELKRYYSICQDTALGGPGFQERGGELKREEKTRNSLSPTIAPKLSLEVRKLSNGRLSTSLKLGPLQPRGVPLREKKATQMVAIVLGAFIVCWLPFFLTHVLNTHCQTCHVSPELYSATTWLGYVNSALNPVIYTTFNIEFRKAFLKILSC
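Cells expressing the human receptor were seeded at 1500 cells/well, incubated overnight at 37 degrees C in 5% CO2, then exposed to library compounds with dopamine controls for 90 minutes at 37 degrees C before luminescent detection.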
Rango dissoc inh – qHTS Assay for Inhibitors of RanGTP induced Rango (Ran-regulated importin-beta cargo) - Importin beta complex dissociation; Snurportin-1 (Homo sapiens) + GTP-binding nuclear protein Ran (Homo sapiens) + Importin …; Biochemical FRET Rango-importin beta, RanGTP-induced dissociation; Potency, µM (highest dose often 46.1 µM), inactives show at the top dose activity change, negative = inhibition; 0.071% of 340,000 active; note: potency is the fitted concentration of half-maximal effect; % of control where 0% means no effect; nearly all actives have a fitted effect of over 45% in size
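Compounds preincubate 5 min with complex of recombinant Rango and importin beta in PBS with 1 mM DTT. Ran (0.6 uM) loaded with 2 mM GTP plus 0.2 uM RCC1 starts dissociation; FRET is recorded 45 min later.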
DRD3 agonist – qHTS of D3 Dopamine Receptor Agonist: qHTS; D(3) dopamine receptor (Homo sapiens), P35462; 0.58% of 410,000 active; D3R DiscoveRx beta-arrestin cells, luminescence, 90 min; max activation, %; AID 652048, 2013; in the data active = max activation above about 30%; note: 0% is about no effect
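Agonist-mode cell screen: cells plated at 1500/well and incubated overnight at 37 °C, then exposed to library compounds for 90 min at 37 °C. Detection reagent was added for 30–60 min at room temperature, and luminescence was read.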
TSG101-PTAP inh – qHTS Assay for Iinhibitors of HIV-1 Budding by Blocking the Interaction of PTAP/TSG101. Fluorescence polarization, FITC-PTAP peptide / Tsg101 binding. AID 493005, 2010. Potency, µM (top dose mostly 115 µM), for the others: at the top dose activity change, negative = inhibition, hits mostly inhibitors. 340,000 tested, under 10 active; active = well fitted inhibition curve with a large enough effect in the main read-out, with a control signal flat, not every such curve was filed as active; inconclusive = small, poorly fitted or top-dose-only effect, or effect the other way, or a change in a side signal; inactive = no such curve, though single readings can be large or run the other way; note: potency is the fitted concentration of half-maximal effect; % of control where 0% means no effect
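Fluorescence anisotropy tracks displacement of a FITC-tagged PTAP peptide (50 nM) from the Tsg101 binding domain (10 uM), following a 20 min room-temperature incubation at pH 7.5.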
Starred values were filed as active, the others as inactive; u = inconclusive; x = not tested or not shown; [ ] = another dose, or the depositor's remark. Compounds with a hit are over-represented: about 2.9% of the library has one in this group of screens. Unless noted, calls come from the whole dose curve.

SMILES	MmCpn inh	Rango complex inh	D3 antag	Rango dissoc inh	DRD3 agonist	TSG101-PTAP inh
COc1cc(/C=N/NC(=O)c2cc(-c3cccc(Br)c3)nc3ccccc23)cc(OC)c1O	x	0.0%	6.7	-14.5%	31.7*	-0.8%
CCN(CC)c1nc2c(S(=O)(=O)c3ccc(C)cc3)nnn2c2ccsc12	x	x	x	x	-12.9	x
Cc1cccc(C(=O)NC(=S)Nc2ccc(Cc3ccncc3)cc2)c1	1.7%	0.6%	-78.0*	-6.5%	1.5	-5.9%
COc1cccc(OCCNc2cc(N3CCCCC3)ccc2[N+](=O)[O-])c1	0.1%	1.2%	-12.4	6.6%	0.4	-6.8%
O=C(NCCN1CCN(c2cccc(Cl)c2)CC1)C1CCCN(S(=O)(=O)c2cnc[nH]2)C1 (stereo not given)	1.0%	-2.2%	-85.7*	-17.1%	6.1	1.0%
Fc1ccc(CN2CCN(C(c3ccccc3)c3ccccc3)CC2)cc1	-2.5%	3.3%	-82.4*	-16.8%	-23.3	-4.1%
CCN(CC)c1ccc2cc(-c3nc(-c4cccs4)no3)c(=O)oc2c1	x	x	x	x	0.5	x
CCC(Sc1nc(C)cc(C)n1)C(=O)Nc1cc(C)on1 (stereo not given)	u	0.3%	-52.8*	18.9%	-0.2	-4.8%
Cc1c(C(=O)NCc2ccccc2C(F)(F)F)sc(=O)n1Cc1cccc(C(F)(F)F)c1	x	x	-54.6*	x	-6.4	x
COc1cccc(-c2c(-c3cc(OC)cc(OC)c3)n(C)c3ccc(-c4ccc5[nH]ccc5c4)cc23)c1	-15.7%	-4.9%	30.0	1.3%	32.4*	1.0%
COc1cc2c(cc1OC)C(c1ccccc1)N(C(=O)CCl)CC2 (stereo not given)	0.9%	-0.9%	-62.1*	10.6%	-1.8	-6.4%
CCN(CC)CCCNC(=O)c1sc2nc(-c3ccc(F)cc3)cn2c1C	2.3%	-2.5%	-62.3*	-11.5%	-51.2	-7.9%
CCOc1ccccc1C1c2[nH]c3ccccc3c2C[C@H]2C(=O)N(C3CCN(Cc4ccccc4)CC3)CC(=O)N12 (stereo not given in full)	0.0%	3.3%	-104.8*	20.1%	-37.8	-13.0%
COc1ccc(C(CNC(=O)c2cccc(NS(=O)(=O)c3ccc(Br)cc3)c2)N(C)C)cc1 (stereo not given)	-4.1%	6.1%	-78.5*	-15.8%	-28.8	-6.4%
Cc1cccc(N=C2C(=O)Nc3c(Cl)cccc32)c1	-5.2%	-1.0%	-29.6	9.0%	-18.8	-3.3%
Cc1ccc(C)c(OCC(O)CN2CCc3ccccc3C2)c1C (stereo not given)	-0.1%	1.3%	-115.1*	-6.1%	-15.8	-4.7%
COC(=O)C1C2CC3c4[nH]c5cc(OC)ccc5c4CCN3CC2CC(OC2CCCCO2)C1OC (stereo not given)	x	x	7.9	x	-7.6	x
O=C1C=CC(=O)N1CCCCCCCCCCN1C(=O)C=CC1=O	x	0.9%	-99.8*	-11.0%	-18.9	-5.3%
CCOc1ccc(CNCc2c(C(=O)O)n(Cc3ccccc3C)c3cc(OC)ccc23)cc1OC	x	x	x	x	-4.3	x
Cc1ccc(NC(=O)Cn2nnnc2-c2ccccc2N)cc1	x	x	x	x	-1.1	x
c1cc2c(cc1CN1CCN(C3CCCCCC3)CC1)OCO2	-1.1%	1.7%	-51.3*	-4.2%	-16.0	-4.9%
CN1C(C(=O)Nc2ccccn2)C(=O)c2sc(Cl)cc2S1(=O)=O (stereo not given)	x	x	x	x	7.2	x
CC1(C(=O)NCc2ccco2)Cc2c(-c3ccccc3)ccnc2O1 (stereo not given)	x	x	-58.2*	x	-7.4	x
Cc1nn(-c2ccccc2)c2c1N(CC(=O)N1CCN(c3ccc(Cl)cc3)CC1)C(=O)CS2	x	x	x	x	13.0	x
COC(=O)c1cc([N+](=O)[O-])ccc1N1CCN(Cc2ccccc2)CC1	2.0%	-3.4%	-51.9*	0.5%	-10.3	-1.2%
SMILES	MmCpn inh	Rango complex inh	D3 antag	Rango dissoc inh	DRD3 agonist	TSG101-PTAP inh
COc1ccc(NC(=O)CCN2CCN(c3cccc(Cl)c3)CC2)cc1	x	x	x	x	7.3	x
O=C(Cn1c(=O)oc2cc(S(=O)(=O)N3CCCC3)ccc21)N1CCN(c2ccccc2)CC1	-0.4%	-2.8%	-58.4*	-6.5%	-8.1	-4.0%
CN(C)CCCN(C(=O)c1ccc2c(c1)CCCC2)c1nc2ccc(Cl)cc2s1	-6.4%	u	-88.1*	43.5%	-10.2	1.6%
CCc1cc2cccc(C)c2nc1SCC(=O)N1CCN(C(=O)c2ccco2)CC1	-1.1%	2.1%	70.3	-4.3%	40.6*	-3.8%
C/C(=N\NC(=O)c1cc(C)nc2ccccc12)c1ccccn1	-1.2%	-0.1%	-73.8*	-5.4%	-14.9	-5.2%
Cc1cc(-c2cccs2)c2c(n1)sc1c(=O)[nH]c(=O)[nH]c12	-0.9%	0.8%	-83.7*	-19.0%	-2.3	-0.2%
COc1cc(NC(=O)c2cc([N+](=O)[O-])ccc2NC(=O)CNC2CCCCC2C)cc(OC)c1 (stereo not given)	-2.3%	5.9%	17.4	3.2%	48.7*	0.4%
c1ccc(-c2nc(NCc3ccco3)c3ccccc3n2)nc1	1.4%	6.2%	-56.4*	-14.3%	-16.4	-0.8%
Cc1ccc(C(C)C)c(OCCN2CCc3ccccc3C2)c1	2.1%	0.0%	-67.0*	-8.0%	-33.5	-1.6%
O=C(O)CN1C2=NCCCN2c2ccccc21	0.4%	1.2%	-17.2	0.8%	-1.7	-6.2%
